Measurements as given in PubChem BioAssay AID624088 (Broad Institute, 2012).

Assay: nuclear b-catenin accumulation in U2-OS cells – cell-based, PathHunter, beta-gal complementation, dry powder, orthogonal assay for GSK3b inhibitor project, dose response (AID 624088)
Conditions: U2-OS PathHunter beta-catenin translocation, beta-gal luminescence, 6 h; series mostly up to 26 µM; activity change, negative = active: at the top concentration;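 active = fitted potency no more than ten times the top tested concentration; inactive = fitted potency more than ten times the top tested concentration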

Activity change, negative = active, inactive:
COc1ccccc1C1C2=C(CC3(CCCCC3)CC2=O)Nc2n[nH]c(C)c21 (stereo not given) -10.4%
Cc1[nH]nc2c1[C@H](c1ccccc1C(F)(F)F)C1=C(CC(C)(C)CC1=O)N2 -8.73%
COc1ccc(-c2nn(-c3ccccc3)cc2CO)cc1 3.06%
COc1ccccc1-c1c2c(nc3n[nH]c(C)c13)CCC2=O 3.68%
COc1ccccc1[C@H]1C2=C(CC(C)(C)CC2=O)Nc2n[nH]c(C(F)(F)F)c21 -21.2%
Cc1[nH]nc2c1C(c1ccc(C(F)(F)F)cc1)C1=C(CC(C)(C)CC1=O)N2 (stereo not given) -0.417%
COc1ccccc1C1C2=C(CC(C)(C)CC2=O)Nc2ccccc21 (stereo not given) 3.16%
COc1ccccc1[C@@H]1C2=C(CC(C)(C)CC2=O)Nc2n[nH]c(C)c21 -8.38%
Cc1[nH]nc2c1C(C1CCCCC1)C1=C(CC(C)(C)CC1=O)N2 (stereo not given) -2.42%
COc1ccccc1C1C2=C(CC(C)(C)CC2=O)Nc2onc(C)c21 (stereo not given) 4.28%
O/N=C/c1cn(-c2ccccc2)nc1-c1ccc(Cl)cc1 -6.62%
Cc1[nH]nc2nc3c(cc12)C(=O)CC(C)(C)C3 -0.088%
Cc1ccccc1C1C2=C(CC(C)(C)CC2=O)Nc2n[nH]c(C)c21 (stereo not given) -13.1%
Cc1[nH]nc2c1C(C)C1=C(CC(C)(C)CC1=O)N2 (stereo not given) -6.12%
COc1ccccc1C1C(C(C)=O)=C(C)Nc2n[nH]c(C)c21 (stereo not given) -3.19%
COc1ccc(-c2nn(-c3ccccc3)cc2C(=O)O)cc1 -5.37%
COc1ccccc1C1C2=C(CCC(C)(C)C2=O)Nc2n[nH]c(C)c21 (stereo not given) -2.98%
Cc1[nH]nc2c1C(C1CC1)C1=C(CC(C)(C)CC1=O)N2 (stereo not given) 0.6%
COc1ccccc1C1C2=C(CC(C)(C)CC2=O)Nc2n[nH]c(-c3ccccc3)c21 (stereo not given) -5.82%
COc1ccccc1C1C2=C(CCCC2=O)Nc2n[nH]c(C)c21 (stereo not given) 2.27%
